Like-named read-outs stand apart in the source and are kept apart here. In all, about 13,000 compounds went through this assay and about 3,200 (25%) showed an effect of 50% or more. This is one part of the list.
System: P. falciparum stage V gametocytes
Design: BacTiter-Glo ATP luminescence viability of purified stage V gametocytes in 384-well plates, per cent inhibition versus DMSO
Details: 48 h, 5 µM, inhibitor

SMILES	% Inhibition [%]	% Inhibition (% Inhibition) [%]
CN1CCN(CCCN(Cc2ccc(-c3cccc(CNCc4ccc5c(c4)OCO5)c3)cc2)C(=O)NCCc2ccccc2)CC1 [TCMDC-140947]	67.47	
COc1cc(CCNCC(O)c2ccc([N+](=O)[O-])c(OCc3ccccc3)c2)cc(OC)c1OC (stereo not drawn) [TCMDC-132008]	19.76	
COc1cc(NC(=O)/C=C/c2ccccc2Cl)cc(OCCN2CCC(O)(c3ccccc3)CC2)c1 [TCMDC-140934]	-1.317	
CC[C@H]1CN2CC[C@H]1C[C@H]2[C@H](O)c1cc(-c2ccccc2F)nc2ccc(OC)cc12 [TCMDC-141193]	19.12	
Cc1[nH]cc(Br)c(=O)c1-c1ccc(Oc2ccc(OC(F)(F)F)cc2)cc1 [TCMDC-136197]	-4.559	
O=C(Nc1cccc(-c2nn3ncccc3c2-c2ccnc(Nc3cccc(C(F)(F)F)c3)n2)c1)c1c(F)cccc1F [TCMDC-135549]	-33.07	
CN1CCN(c2ccc(CNc3ccc4ncc(-c5cccc(OC(F)(F)F)c5)n4n3)cc2)CC1 [TCMDC-136690]	11.23	
CCCCOc1ccccc1C(=O)NCc1csc(-c2ccccc2)n1 [TCMDC-124914]	34.72	
COc1ccc(CNCc2ccsc2)cc1-c1ccc(S(=O)(=O)NCCN2CCCC2)s1 [TCMDC-132298]	91.71	
COCC(=O)Nc1nc2ccccc2[nH]1 [TCMDC-125535]	-0.9845	
CC(C)(C)OC(=O)N(Cc1cc(-n2nnnc2C(F)(F)F)ccc1O)[C@H]1CCCN(C(=O)OC(C)(C)C)[C@H]1c1ccccc1 [TCMDC-132022]	-21.48	
NCc1ccc(CNCc2cccc(-c3cccc(-c4nc5ccc(F)cc5[nH]4)c3)c2)cc1 [TCMDC-132816]	98.03	
O=c1cc(NC[C@H]2CCC[C@@H]2NC2CCCc3c2[nH]c2ccccc32)[nH]c2ccccc12 (stereo partly drawn) [TCMDC-139785]	10.53	
Cc1nc(N/C=C/c2ccc(O)cc2)cc(N2CCCC2)n1 [TCMDC-135162]	20.32	
CN1CCCN(Cc2cccc(-c3cccc(NC(=O)c4ccc(C#N)cc4)c3)c2)CC1 [TCMDC-132655]	11.69	
O=C(/C=C/c1ccc(Cl)c(Cl)c1)NCCCCCN1CCC(NC(=O)c2ccc3ccccc3c2)CC1 [TCMDC-135869]	-22.99	
COc1ccc2nccc([C@@H](O)CN3CCC(NCc4cc5ccccc5o4)CC3)c2c1 [TCMDC-140521]	12.09	
O=C(Nc1cc(Oc2ccc(O)cc2)cc([N+](=O)[O-])c1)c1cc(-c2ccc(F)cc2)no1 [TCMDC-125444]	-44.25	
c1ccc(CCNCc2ccc(-c3cccc(CNc4ccc5ncccc5c4)c3)cc2)cc1 [TCMDC-140720]	4.928	
O=C(Nc1cccc(-c2cccc(-c3nc4ccc(F)cc4[nH]3)c2)c1)c1ccncc1 [TCMDC-136959]	85.81	
CC(=O)N(Cc1cccc(-c2cccc(CNCCc3ccccc3)c2)c1)C1CCN(Cc2ccccc2)CC1 [TCMDC-140527]	98.23	
COc1ccc(OC)c(Cc2c(C)nc3nc(N)nc(N)c3c2C)c1 [TCMDC-137651]	-0.1524	

SMILES	% Inhibition [%]	% Inhibition (% Inhibition) [%]
O=[N+]([O-])c1ccc(N2CCCN(C(=S)Nc3ccc(F)cc3Br)CC2)nc1 [TCMDC-124054]	81.59	
COc1ccc2nccc([C@@H](O)CN3CCC(NC(=O)/C=C/c4ccc5[nH]c(=O)ccc5c4)CC3)c2c1 [TCMDC-141032]	-20.87	
COC(=O)/C=C/c1ccc(CC(C)NCC(O)c2cccc(C(F)(F)F)c2)cc1 (stereo not drawn) [TCMDC-131503]		-2.875
Cc1cc(NC(=O)NCCN2CCC(NC(=O)c3cccc(Br)c3)C2)c2ccccc2n1 (stereo not drawn) [TCMDC-136175]	92.91	
N#Cc1ccc(/C=C/C(=O)NCCCCCN2CCN(C(=O)Nc3ccc(Cl)c(C(F)(F)F)c3)CC2)cc1 [TCMDC-136098]	-6.45	
Fc1cc(Cl)ccc1Nc1ccnc2cc(I)ccc12 [TCMDC-138376]	-32.49	
CC(C)(CNC(=O)/C=C/c1ccc(Cl)c(Cl)c1)CNc1cc(=O)c2ccccc2[nH]1 [TCMDC-139404]	-42.09	
COc1cc(Cl)c(C)cc1-n1cc(C(=O)c2cc(Br)ccc2O)cc(C#N)c1=O [TCMDC-123630]	-51.04	
NC1=NC(c2ccccc2)(c2ccccn2)C(=O)N1CCCc1ccccc1 (stereo not drawn) [TCMDC-136603]	9.29	
N#Cc1ccc2c(c1)CCN(CCC1CCC(NC(=O)/C=C/c3ccc(F)c4ccccc34)CC1)CC2 (stereo not drawn) [TCMDC-139664]	-16.56	
O=C(Nc1ccc(CN2CCOCC2)cc1)c1ccc(-c2ccc(Cl)cc2)o1 [TCMDC-124455]	70.13	
CN(C)Cc1ccc(CNC2CCN(Cc3ccccc3Cl)CC2)cc1 [TCMDC-141671]	-2.208	
CC(=NNC(=S)NCc1ccco1)c1ccccn1 [TCMDC-137906]	99.6	
CCN(CC)CCN(Cc1ccc(-c2ccc(C(F)(F)F)cc2)cc1)C(=O)Cn1c(CCc2cccc(F)c2F)nc(=O)c2ccc(C(F)(F)F)cc21 [TCMDC-141071]	34.24	
CC(Oc1ccc(C(=O)c2ccc(F)cc2)cc1)C(=O)N1CCc2ccccc21 (stereo not drawn) [TCMDC-123555]	10.82	
COc1ccc(CCNCCCCCNCCCc2ccc(Cl)cc2)cc1OC [TCMDC-131278]	107.5	
O=C(CCc1cnc[nH]1)Nc1cccc(-c2ccc(-c3nc4ccc(F)cc4[nH]3)cc2)c1 [TCMDC-132154]	23.15	
Cc1nc(N2CCC(C)CC2)c2c3c(sc2n1)CCCC3 [TCMDC-125646]	3.329	
CCCCN1CC[C@@H](CCC(O)c2cc(OCCC)nc3ccc(OC)cc23)[C@@H](CC)C1 (stereo partly drawn) [TCMDC-131499]	36.19	
O=C(Nc1ccccc1F)N(CCCn1ccnc1)Cc1csc(-c2ccc(CNCc3ccccc3)cc2)n1 [TCMDC-141643]	22.98	
COc1ccc(C)c(Nc2ccnc(Nc3cccc(-c4nc5ccccc5[nH]4)c3)n2)c1 [TCMDC-138696]	21	
OC(CNCc1ccccc1OCc1ccccc1)c1cc(C(F)(F)F)cc(C(F)(F)F)c1 (stereo not drawn) [TCMDC-140300]	-49.16	

SMILES	% Inhibition [%]	% Inhibition (% Inhibition) [%]
COc1ccc(C(=O)N2CCC3(CC2)C(=O)N(CC(=O)NCC2CCCCC2)CN3c2ccccc2)cc1 [TCMDC-125171]	3.565	
COc1ccc(S(=O)(=O)Nc2cc(C)cc(Br)c2OC)cc1N1CCN(C(=O)C(Cl)(Cl)Cl)CC1 [TCMDC-139808]	8.102	
COc1cc2c(cc1S(=O)(=O)c1ccc(NC(=O)c3cccc(C(F)(F)F)c3)cc1)CCN(C)CC2 [TCMDC-133791]	-4.764	
O=C(Nc1ccccc1)Nc1cccc(-c2nn3c(OCCN4CCCC4)cccc3c2-c2ccncc2)c1 [TCMDC-135539]	44.29	
CC1CCN(CC[C@H]2CCCN2S(=O)(=O)c2cccc(NC(=O)c3cc4ccccc4s3)c2)CC1 [TCMDC-141077]	-68	
CCOC(=O)C(NC(=O)c1ccc([N+](=O)[O-])o1)C(C)C (stereo not drawn) [TCMDC-131607]	14.28	
NC(N)=Nc1ccc(OCCCCCOc2ccc(N=C(N)N)cc2Br)c(Br)c1 [TCMDC-137543]	77.55	
CN(Cc1ccc(-c2ccc(C(F)(F)F)cc2)cc1)C(=O)Cn1c(CCc2cccc(F)c2F)cc(=O)c2ccc(OCC3CCCN3C)cc21 (stereo not drawn) [TCMDC-141405]	117.2	
CC[C@H]1CN2CC[C@@H]1C[C@H]2[C@H](O)c1cc(N2CCCC(C)(C)C2)nc2ccc(OC)cc12 [TCMDC-141423]	67.35	
Cn1ncc2c3c(CCN4CCC(NCc5cc6c(cn5)OCC6)CC4)c(Cl)cnc3ccc21 [TCMDC-136024]	-18.24	
O=C(Nc1ccc(Cl)c(Cl)c1)N1CCC(NCc2cccc([N+](=O)[O-])c2)CC1 [TCMDC-141277]	22.25	
CC(=O)Nc1ccc(CN(C)C2CCN(c3cc(NC(=O)c4cccc(C)c4)ccn3)CC2)cc1 [TCMDC-134982]	-8.957	
CCNC(=O)Nc1ccc(-c2cccc(-c3nc4c(C)cccc4[nH]3)c2)cc1 [TCMDC-133171]	-9.855	
O=C(Nc1cccc([N+](=O)[O-])c1)N(Cc1ccc(Cl)c(Cl)c1)C1CCNCC1 [TCMDC-141400]	39.3	
CN(C)CCCNc1ncnc2c1[nH]c1ccc(Cl)cc12 [TCMDC-124579]	36.17	
COc1ccc(Nc2ncc3c(-c4cccc(NC(=O)Cc5ccncc5)c4)c[nH]c3n2)cc1OC [TCMDC-135286]	-39.63	
CCC(=O)Nc1nnc(Cc2ccc(OC)c(OC)c2)s1 [TCMDC-125741]	-62.68	
CO/C(=C\C=C\c1cc2cc(Cl)c(Cl)cc2[nH]1)C(=O)NC1CCN(CCCc2ccccc2)CC1 [TCMDC-139657]	70.65	
COc1c(C2CCN(CCCCNC(=O)c3ccc(-c4ccc(Cl)cc4)cc3)CC2)ccc2c1C(C)(C)CCC2(C)C [TCMDC-135482]	91.33	
O=C(Nc1cccc(C(F)(F)F)c1)c1ccc(S(=O)(=O)NCC2CCCN2CC2CCCCC2)cc1 (stereo not drawn) [TCMDC-133689]	-36.87	
O=C(c1ccc(-c2ccc(-c3nc4ccccc4[nH]3)s2)cc1)N1CCCCC1CN1CCC(O)C1 (stereo not drawn) [TCMDC-132341]	-18.79	
Cc1cnc(-c2cccc(C(=O)NC3CCC(CCN4CCc5ccc(C#N)cc5CC4)CC3)c2)[nH]1 (stereo not drawn) [TCMDC-139842]	-56.62	

From paper PMC4552634, “A New Set of Chemical Starting Points with Plasmodium falciparum Transmission-Blocking Potential for Antimalarial Drug Discovery” (PLoS ONE, 2015)
